Reference: PubChem BioAssay (NCI)
The panel holds about 83,000 compounds, 20% with a hit somewhere; the sample as a whole holds those more often.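 Activity criterion: percent growth below 10, measured after cells in 96-well plates were exposed to a single compound concentration for 48 hours.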 Activity calls are given as the source filed them.

Assays:
Assay in all cases: NCI-60 one-dose screen, 48 h (100 = growth as untreated, 0 = no growth, -100 = all killed)
Settings in all cases: 10 µM unless noted
HT29 colon = tested on: HT29 colon
SNB-75 CNS = tested on: SNB-75 CNS
SNB-19 CNS = tested on: SNB-19 CNS
PC-3 prostate = tested on: PC-3 prostate
SK-MEL-5 melanoma = tested on: SK-MEL-5 melanoma
UACC-62 melanoma = tested on: UACC-62 melanoma
SK-MEL-28 melanoma = tested on: SK-MEL-28 melanoma
SK-MEL-2 melanoma = tested on: SK-MEL-2 melanoma
U251 CNS = tested on: U251 CNS
LOX IMVI melanoma = tested on: LOX IMVI melanoma

Measured: growth

COc1cccc(OC)c1-c1nnn(C)c1C(=S)N1CCN(c2ccc([N+](=O)[O-])cc2Cl)CC1
inactive: HT29 colon 104% | SNB-75 CNS 92.2% | SNB-19 CNS 92.7% | PC-3 prostate 54% | SK-MEL-5 melanoma 90.1% | UACC-62 melanoma 69.1% | SK-MEL-28 melanoma 98.3% | SK-MEL-2 melanoma 110%

COc1ccccc1/C=C/C=N/NC1=NC2C(S1)N(C)C(=O)N2C (centres undefined)
inactive: SNB-19 CNS 29.1% | U251 CNS 25.1% | PC-3 prostate 30.2% | SK-MEL-5 melanoma 33.8% | UACC-62 melanoma 46.7% | LOX IMVI melanoma 35.3% | SK-MEL-28 melanoma 56%
active: HT29 colon 6.54%

Cc1[nH]nc2ncc(C#Cc3cncc(C(=O)Nc4ccc(CN5CCN(C)CC5)c(C(F)(F)F)c4)c3)cc12
active: HT29 colon 9.72% | SNB-75 CNS -6.21% | UACC-62 melanoma -15.8% | SK-MEL-28 melanoma -11.4% | SK-MEL-2 melanoma -44.6%
inactive: SNB-19 CNS 50.5% | PC-3 prostate 48.8% | SK-MEL-5 melanoma 40.2%

Cn1c(SCC(=O)Nc2ccc(-c3nc4ccc([N+](=O)[O-])cc4[nH]3)cc2)nc2ccccc2c1=O
inactive: HT29 colon 89.7% | SNB-75 CNS 93.2% | SNB-19 CNS 85.8% | PC-3 prostate 68.7% | SK-MEL-5 melanoma 84.8% | UACC-62 melanoma 75% | SK-MEL-28 melanoma 79.4% | SK-MEL-2 melanoma 90.7%

COc1cccc(-c2nn(-c3ccccc3)cc2-c2ccnc(N3CCN(C(=O)Nc4ccc(F)cc4)CC3)c2)c1
inactive: HT29 colon 70% | SNB-75 CNS 66.5% | SNB-19 CNS 64.5% | PC-3 prostate 44.3% | SK-MEL-5 melanoma 42.5% | UACC-62 melanoma 43.8% | LOX IMVI melanoma 59% | SK-MEL-28 melanoma 69.6% | SK-MEL-2 melanoma 51.1%

O=C(Nc1nc2ccc(O)cc2s1)c1cccc(C(F)(F)F)c1
inactive: HT29 colon 102% | SNB-75 CNS 118% | SNB-19 CNS 95.4% | PC-3 prostate 58.2% | UACC-62 melanoma 45.6% | SK-MEL-2 melanoma 57.2%

O=C1c2c(c3c4cccnc4[nH]c3c3ccc4ccccc4c23)C(=O)N1CCO
inactive: HT29 colon 75.6% | SNB-75 CNS 118% | SNB-19 CNS 69.9% | PC-3 prostate 70.1% | SK-MEL-5 melanoma 81.4% | LOX IMVI melanoma 51.7% | SK-MEL-28 melanoma 102% | SK-MEL-2 melanoma 138%

O=C(CSc1nnc(-c2ccc3nc(-c4ccc(Cl)cc4)[nH]c3c2)o1)Nc1ccc(C(=O)/C=C/c2ccc(Cl)cc2)cc1
inactive: HT29 colon 100% | SNB-75 CNS 90.9% | SNB-19 CNS 99.5% | PC-3 prostate 87.7% | SK-MEL-5 melanoma 93.7% | UACC-62 melanoma 83.2% | SK-MEL-28 melanoma 106% | SK-MEL-2 melanoma 111%
active: LOX IMVI melanoma -24.2%

CCN(CC)c1ccc(C=O)c(OCc2cn(CC(=O)Nc3ccc(Cl)cc3)nn2)c1
inactive: HT29 colon 73.2% | SNB-75 CNS 103% | SNB-19 CNS 69% | PC-3 prostate 56.2% | SK-MEL-5 melanoma 92.7% | UACC-62 melanoma 58% | SK-MEL-28 melanoma 92.7% | SK-MEL-2 melanoma 89.7%

NS(=O)(=O)c1ccc(Nc2nc(Nc3ccccc3)nc(-n3nc(-c4ccccc4)cc3-c3ccccc3)n2)cc1
active: HT29 colon 4.52%
inactive: SNB-75 CNS 56.4% | SNB-19 CNS 50.1% | PC-3 prostate 26.7% | SK-MEL-5 melanoma 39.2% | UACC-62 melanoma 54.8% | SK-MEL-28 melanoma 54.6% | SK-MEL-2 melanoma 56.3%

c1ccc(CNc2ncnc3ccc(-c4cnc5[nH]ncc5c4)cc23)cc1
inactive: HT29 colon 70.6% | SNB-75 CNS 54.5% | SNB-19 CNS 72.7% | PC-3 prostate 70.3% | SK-MEL-5 melanoma 88.4% | UACC-62 melanoma 76% | LOX IMVI melanoma 52.7% | SK-MEL-28 melanoma 82.7% | SK-MEL-2 melanoma 81.6%

Nc1nc(N)c2c(n1)NC(c1ccc(F)cc1)CC(c1ccc(Nc3nc(NCCO)nc(Nc4ccc(Cl)cc4)n3)cc1)=N2 (centres undefined)
active: HT29 colon -52.1% | SNB-19 CNS 8.01% | SK-MEL-5 melanoma -81% | SK-MEL-28 melanoma -82.9%
inactive: SNB-75 CNS 44.3% | PC-3 prostate 22.7% | UACC-62 melanoma 49.8% | SK-MEL-2 melanoma 26.3%

CCOC(=O)c1sc(N)c(C(=O)OCC)c1C
inactive: HT29 colon 43.4% | SNB-75 CNS 36% | SNB-19 CNS 71.7% | PC-3 prostate 54.4% | UACC-62 melanoma 57.7% | SK-MEL-28 melanoma 78.8%

N#Cc1c(-c2ccc(Cl)cc2)nc(SCc2ccc(F)cc2)nc1N1CCNCC1
inactive: SNB-75 CNS 65.3% | SNB-19 CNS 76.6% | PC-3 prostate 53.8% | SK-MEL-5 melanoma 62.5% | UACC-62 melanoma 95% | SK-MEL-28 melanoma 99.3% | SK-MEL-2 melanoma 111%
active: HT29 colon -51.8% | LOX IMVI melanoma -59.2%

CCOC(=O)c1c(NC(=O)c2cccc(C(F)(F)F)c2)sc2cc(O)ccc12
inactive: HT29 colon 105% | SNB-75 CNS 73.4% | SNB-19 CNS 96% | PC-3 prostate 94.8% | UACC-62 melanoma 97.9% | SK-MEL-28 melanoma 108% | SK-MEL-2 melanoma 100%
